TDP1 cell CPT – growth inhibition of DT40 Tdp1-/-;hTDP1 cells with camptothecin (screen for TDP1 inhibitors); chicken DT40 Tdp1-/-;hTDP1 cells + 20 nM CPT, ATP luminescence, 48 h; Potency, µM (titrated, usually from 46.2 µM), inactives show at the top dose activity change, negative = growth inhibition, hits mostly inhibitors; actives 12% (n = 420,000); AID 686979; further: potency means the concentration at half of the fitted maximal effect; nearly all actives have a fitted effect of over 55% in size
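Cell growth measured by CellTiter-Glo luminescence after a minimum 48 h, 37 C compound exposure with 20 nM CPT in Tdp1-knockout DT40 cells stably expressing hTDP1, seeded 400/well; qHTS titration format.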
HT1080 IDH1KD tx – kills HT-1080 cells with IDH1 knockdown; HT-1080 IDH1 knockdown viability, ATP luminescence, 48 h; Potency, µM (series often up to 46.1 µM), for the others: top-dose activity, negative = toxicity, actives largely listed as cytotoxic; actives 2% (n = 360,000);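 further: potency means the concentration at half of the fitted maximal effect; 0% = DMSO wells and -100% = cell-free medium wells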
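In this qHTS, HT-1080 cells depleted of IDH1 are exposed for 48 h at 37 °C to compound titrations. Toxicity is scored from CellTiter-Glo luminescence, with DMSO as full viability and medium alone as none.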
IL-1B inflam inh – inhibitors of inflammasome signaling (IL-1 beta secretion) | actives 4.7% (n = 360,000) | AID 743279 | activity change, % at 57.5 µM | THP-1 LPS/ATP IL-1B secretion, AlphaLISA, 16 h; stronger effect = lower value; in the data active means activity change below about -50%; inconclusive means mostly about -30% to -49%
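THP-1 cells pretreated 1 hr with compounds (up to 57.5 uM final), then stimulated with LPS (250 ng/mL final) plus ATP (1.25 mM final); secreted IL-1B measured by AlphaLISA after 16 hr, decreased signal indicating inhibition.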
DT40 TDP1 no CPT – qHTS for Inhibitors of human tyrosyl-DNA phosphodiesterase 1 (TDP1): qHTS in cells in absence of CPT; AID 686978, 2013; DT40 Tdp1-/- hTDP1 cells, no CPT, ATP luminescence, 48 h; Potency, µM (doses to about 46.2 µM), for inactives: at the top dose activity change, negative = growth inhibition, actives largely listed as inhibitors; actives 15% (n = 420,000); further: potency means the concentration at half of the fitted maximal effect; nearly all actives have a fitted effect of over 55% in size
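Luminescent ATP content (CellTiter-Glo) served as the growth readout. Knockout chicken DT40 cells expressing human TDP1 were exposed to compounds without camptothecin for a minimum 48 hr at 37 °C.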
HT1080NT lethal – kills 2HG-producing HT-1080-NT fibrosarcoma cells; HT-1080-NT fibrosarcoma viability, CellTiter-Glo ATP luminescence, 48 h; Potency, µM (top dose mostly 46.1 µM), for the others: top-dose activity, negative = less viability, hits mostly cytotoxic; actives 1.6% (n = 360,000); AID 686970;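 further: NT is the 2HG producing partner of a matched IDH1 knockdown line; potency means the concentration at half of the fitted maximal effect; 0% = DMSO-treated cells and -100% = media-only wells without cells; nearly all actives have a fitted effect of over 55% in size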
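Luminescent CellTiter-Glo readout after 48 hours of compound exposure at 37 degrees C defined viability of HT-1080-NT cells. Activity was normalized to DMSO wells and cell-free media wells; concentration-response curves were fitted and assigned curve classes.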
Active calls of the source: *; ! = not active in a repeat. Rows were chosen to be rich in hits. Some 19% of all compounds tested hit in one or more screens of this group. Unless noted, the call rests on the fitted dose curve; in most records, active means well fitted curve in the direction sought with a large enough effect; inconclusive means small, poorly fitted or top-dose-only effect, or another doubt; inactive means no such curve, though single readings can be large; an effect the other way counts as inactive or inconclusive. Unless noted, on the % scale 0 is the no-effect control and ±100 the full control effect.

Screening CCN(c1ccccc1)S(=O)(=O)c1ccc(Cl)c(NC(=O)CN2C(=O)NC3(CCCC3)C2=O)c1 returned TDP1 cell CPT inconclusive, HT1080 IDH1KD tx 1.3%, IL-1B inflam inh inconclusive, DT40 TDP1 no CPT 18.4µM* and HT1080NT lethal -4.7%.
For COCCNC(=S)NNc1ccccc1[N+](=O)[O-] the results were TDP1 cell CPT 1.7%, HT1080 IDH1KD tx -0.6%, IL-1B inflam inh -8.4, DT40 TDP1 no CPT 4.0% and HT1080NT lethal -0.9%.
NC(N)=N/N=C/c1ccc(Cl)c(Cl)c1 was read as TDP1 cell CPT 13µM*, HT1080 IDH1KD tx inconclusive, IL-1B inflam inh -97.4*, DT40 TDP1 no CPT 16.4µM* and HT1080NT lethal inconclusive.
For CN1CCc2c(c3ccccc3n2Cc2ccccc2)C1 the results were TDP1 cell CPT 16.4µM*, HT1080 IDH1KD tx 16.4µM*!, IL-1B inflam inh -19.0, DT40 TDP1 no CPT 18.4µM* and HT1080NT lethal inconclusive.
For Nc1ccc2c(c1)ncn2CCCn1cnc2cc(N)ccc21 the results were TDP1 cell CPT 20.6µM*, HT1080 IDH1KD tx -33.2%, IL-1B inflam inh -2.7, DT40 TDP1 no CPT inconclusive and HT1080NT lethal -5.9%.
Screening CN(C)c1ccc(-c2nnn(CC(=O)Nc3ccccc3N3CCOCC3)n2)cc1 returned TDP1 cell CPT inconclusive, HT1080 IDH1KD tx 0.0%, IL-1B inflam inh -77.0*, DT40 TDP1 no CPT inconclusive and HT1080NT lethal 10.4%.
Screening COc1cccc(NC(=O)C2CCCO2)c1 (configuration not stated) returned TDP1 cell CPT 7.6%, HT1080 IDH1KD tx 4.8%, IL-1B inflam inh 14.4, DT40 TDP1 no CPT -2.0% and HT1080NT lethal 0.0%.
For COc1ccccc1CNC(=O)CCC1N=C2c3ccccc3N=C(SCC(=O)NCC3CCCO3)N2C1=O (configuration not stated) the results were TDP1 cell CPT 1.4%, HT1080 IDH1KD tx 5.6%, IL-1B inflam inh 20.6, DT40 TDP1 no CPT 8.9% and HT1080NT lethal 16.7%.
For COCCN(Cc1ccccc1)C(=O)c1cccc(S(=O)(=O)N2CCN(c3ccc(F)cc3)CC2)c1 the results were TDP1 cell CPT inconclusive, HT1080 IDH1KD tx -11.1%, IL-1B inflam inh -20.4, DT40 TDP1 no CPT 18.4µM* and HT1080NT lethal -0.5%.
For CN(Cc1ccc(Cl)cc1)C(c1cc2ccccc2o1)c1nnnn1C(C)(C)C (configuration not stated) the results were TDP1 cell CPT inconclusive, HT1080 IDH1KD tx inconclusive, IL-1B inflam inh 0.0, DT40 TDP1 no CPT inconclusive and HT1080NT lethal -17.9%.
`CN=c1scc(-c2ccco2)n1/N=C/c1ccc(O)c(O)c1` gave TDP1 cell CPT 4.61µM*, HT1080 IDH1KD tx -4.8%, IL-1B inflam inh 47.1, DT40 TDP1 no CPT 9.2µM* and HT1080NT lethal -37.3%.
`COc1cccc(-c2nc(CS(=O)(=O)CC(=O)N3CCN(c4ccccc4)CC3)c(C)o2)c1` gave TDP1 cell CPT inconclusive and DT40 TDP1 no CPT 23.1µM*.
`CCc1nc(N2CCN(Cc3ccc4c(c3)OCO4)CC2)c2oc3ccccc3c2n1` gave TDP1 cell CPT 25.9µM*, HT1080 IDH1KD tx inconclusive, IL-1B inflam inh -28.1, DT40 TDP1 no CPT 25.9µM* and HT1080NT lethal inconclusive.
Screening O=c1c(O)c(-c2ccc(O)cc2)oc2ccc(O)cc12 returned TDP1 cell CPT 13.3µM* and DT40 TDP1 no CPT 13.3µM*.
CCOc1ccc(OCC(=O)Nc2ccc(S(=O)(=O)Nc3cc(C)on3)cc2)cc1 was read as TDP1 cell CPT 2.1% and DT40 TDP1 no CPT 4.4%.
For CCOc1ccccc1NC(=O)C1CCN(S(=O)(=O)c2ccc3[nH]c(=O)ccc3c2)CC1 the results were TDP1 cell CPT -5.1% and DT40 TDP1 no CPT -19.3%.
`CN(C)c1ncc(S(=O)(=O)c2ccc(Cl)cc2)c(-c2ccccc2)n1` gave TDP1 cell CPT inconclusive, HT1080 IDH1KD tx -15.7%, IL-1B inflam inh 21.8, DT40 TDP1 no CPT inconclusive and HT1080NT lethal -6.6%.

Compound activity deposited in PubChem BioAssay by National Center for Advancing Translational Sciences (NCATS).
